# From PubChem BioAssay AID626 (Vanderbilt High Throughput Screening Facility, 2007)
# The campaign covered roughly 64,000 compounds. About 1,900 (3%) were called active.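 How the source made its calls: active means fluorescence rise, raw or as B-score row- and column-corrected plate score, outside the 99.7% band of its plate's samples, either direction; inactive means the rest.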 What follows is part of a selection rich in actives, with near analogues and random picks from the rest.
# Test system: Muscarinic acetylcholine receptor M1
# Assay: M1 muscarinic receptor agonists, primary screen, CHO-M1 cells, Fluo-4 calcium, agonist mode (AID 626)
# Conditions: Fluo-4 calcium fluorescence, at 10 µM, stronger effect = higher value
row,SMILES,B-score
1,CCCOC(=O)Nc1ccccc1C(N)=O,-0.00513 (inactive)
2,COc1cccc(N2C(=O)C3CCCN3C2c2ccc(F)cc2)c1 (centres undefined),-0.0377 (inactive)
3,CCc1ccc2oc(-c3ccc(N)cc3)nc2c1,0.427 (inactive)
4,CCCOc1ccccc1C1CC(=O)Nc2cc3c(cc21)OCO3 (centres undefined),4.33 (active)
5,CCOC(=O)c1c(C2CC2)csc1NC(=O)CSCc1c(C)noc1C,0.602 (inactive)
6,CC(=O)NC1CC2CCCC(C1)N2CC(=O)Nc1ccccc1 (centres undefined),-1.24 (inactive)
7,COc1ccccc1NC1=NC2(CCCC2)N=C(N)N1,0.458 (inactive)
8,CCc1ccc(N(CC)c2ncnc3nc[nH]c23)cc1,0.205 (inactive)
9,c1cnn(-c2cc(N3CCOCC3)ncn2)c1,-2.54 (active)
10,N#CC1=C(N)C(C#N)(C#N)[C@H](c2ccsc2)[C@H]2COCC=C12,3.35 (active)
11,O=C(CSc1nnc(Cn2cnc3ccccc32)o1)c1ccccc1,2.49 (active)
12,O=S(=O)(Nc1ccc2nc(-c3ccco3)[nH]c2c1)c1ccccc1,-0.0329 (inactive)
13,COc1cc2c(cc1OC)C(c1ccc(C)o1)CC(=O)N2 (centres undefined),0.00289 (inactive)
14,CC1Cc2ccccc2N1C(=O)CSc1nc2ccccc2o1 (centres undefined),0.106 (inactive)
15,CCOc1ccc(NC(=O)N2CCN(CC)CC2)cc1,-1.38 (inactive)
16,CC1CCCCN1CC(=O)NCc1ccc2c(c1)OCO2 (centres undefined),-0.147 (inactive)
17,CCNS(=O)(=O)c1ccc(NC(=O)Nc2cccc(OC)c2)cc1,2.45 (inactive)
18,O=C(CC1Nc2ccccc2NC1=O)Nc1ccccc1 (centres undefined),3.46 (active)
19,C1=C(CCNc2ncnc3c2cnn3-c2ccccc2)CCCC1,0.14 (inactive)
20,COc1ccc(Nc2oc(-c3ccccc3Cl)nc2C#N)cc1,37.2 (active)
21,CCOc1ccc2nc(NCCNS(=O)(=O)c3ccccc3)c(C#N)cc2c1,-0.354 (inactive)
22,O=C(CN1C(=O)COc2ccccc21)Nc1ccc(F)cc1,0.887 (inactive)
23,CC(C)(C)Nc1c(N)c(=O)oc2ccccc12,0.371 (inactive)
24,COc1ccc(S(=O)(=O)N2CCC(C(=O)N3CCc4ccccc4C3)CC2)cc1OC,0.201 (inactive)
25,CCCN1CC=C2C(C#N)=C(N)C(C#N)(C#N)C(c3cc(OC)ccc3OC)C2C1 (centres undefined),47 (active)

row,SMILES,B-score
1,CC(=O)c1c(C)c[nH]c1C,0.323 (inactive)
2,Cc1cc(=O)n2nc(N3CCCC(C(=O)NCCC4=CCCCC4)C3)sc2n1 (centres undefined),-0.152 (inactive)
3,O=C(Nc1nn(Cc2ccccc2F)cc1Br)c1cccs1,-0.416 (inactive)
4,CCOC(=O)Nc1ccc2c(c1)N(C(=O)CN1CCN3CCCC3C1)c1ccccc1CC2 (centres undefined),0.0902 (inactive)
5,Cc1cc(C)c2nc(N3CCCC3)c(C#N)cc2c1,0.391 (inactive)
6,COc1ccccc1Oc1ccc(S(=O)(=O)Nc2cccnc2)cc1,14.6 (active)
7,COc1ccc(C(C(O)C(=O)c2c[nH]c3ccccc23)N2CCN(c3ccccc3)CC2)cc1 (centres undefined),3.3 (active)
8,Cn1c(=O)c2c(nc(SCC(=O)Nc3ccccc3N3CCCCC3)n2C)n(C)c1=O,6.49 (active)
9,O=C1c2ccccc2C(=O)N1CCc1nn[nH]n1,0.641 (inactive)
10,CCCCn1c(SCC(=O)NCCc2ccc(OC)c(OC)c2)nc2c1c(=O)n(C)c(=O)n2C,0.299 (inactive)
11,O=C(NCCN1C(=O)C2C3C=CC(C3)C2C1=O)Nc1ccccn1 (centres undefined),0.114 (inactive)
12,CCC(=O)Nc1ccc(C(=O)Nc2ccc3c(c2)C(=O)N(CC2CCCO2)C3=O)cc1 (centres undefined),0.81 (inactive)
13,COc1ccccc1NC(=O)C1=C(C)NC2=C(C(=O)CCC2)C1c1ccc(C)o1 (centres undefined),-0.692 (inactive)
14,CC(C)C[C@H](NC(=O)Nc1cccc(C(F)(F)F)c1)C(=O)O,0.0481 (inactive)
15,Cc1ccc(C(c2sc3nc(C)nn3c2O)N2CCN(c3ccccc3)CC2)cc1 (centres undefined),-0.274 (inactive)
16,CC(=O)c1ccc(-n2nnnc2SCC(=O)N2CCN(C(=O)c3ccco3)CC2)cc1,0.19 (inactive)
17,CCCn1c(=O)c(-c2ccccc2)c(O)c2ccccc21,0.287 (inactive)
18,CCOc1cc(C2C(C(=O)OC)=CN(C3CCCC3)C=C2C(=O)OC)cc(Br)c1O,-0.323 (inactive)
19,CCOC(=O)C1=C(C)NC(=O)N(C(C)=O)C1c1ccc(Cl)cc1 (centres undefined),-0.0464 (inactive)
20,CCS(=O)(=O)N1CCCC(C(=O)NCCCN(C)Cc2ccccc2)C1 (centres undefined),0.0256 (inactive)
21,CCOc1cc(/C=N/O)cc(Br)c1OC,0.00429 (inactive)
22,CCOc1ccc2[nH]c(=O)c(CN(Cc3nnnn3CCc3ccccc3)CC3CCCO3)cc2c1 (centres undefined),1.96 (inactive)
23,CCOC(=O)C1=C(C)NC(C)=C(C(=O)OCC)C1c1ccccn1,-0.0841 (inactive)
24,CC(C)(C)c1ccc(NC(=O)NCc2ccco2)cc1,0.39 (inactive)
25,CCC(=O)N1c2ccc(S(=O)(=O)CCC(=O)N3CCN(c4ccccc4)CC3)cc2CC1C (centres undefined),-2.01 (inactive)

row,SMILES,B-score
1,COc1cccc(-c2nn(C)c3sc(C(=O)N4CCN(c5ccccc5)CC4)cc23)c1,-0.654 (inactive)
2,O=C(c1ccccc1)N1CCN(C(=O)N2CCCCC2)CC1,-0.157 (inactive)
3,Cc1nc2ccccc2c2oc(C(=O)NCC3CCCO3)cc12 (centres undefined),2.93 (active)
4,O=S(=O)(N1CCOCC1)N1CCN(c2ccccc2F)CC1,0.0546 (inactive)
5,CCOC(=O)CSc1nc2c(sc(=S)n2CCc2ccccc2)c(=O)n1Cc1ccco1,7.17 (active)
6,COc1ccc(C(c2nnnn2C2CCCCC2)N2CCN(c3ccccc3F)CC2)cc1 (centres undefined),-0.721 (inactive)
7,CCc1ccc(Nc2ncc3c(n2)CC(c2ccco2)CC3=O)cc1 (centres undefined),0.24 (inactive)
8,CC1(C)CC(=O)C(C=NCCC2=CCCCC2)=C(O)C1,0.836 (inactive)
9,CN1CCN(S(=O)(=O)c2ccc(NC(=O)c3ccco3)cc2)CC1,0.741 (inactive)
10,N#CCCN1CCN(S(=O)(=O)c2ccc(S(=O)(=O)NC3CC3)cc2)CC1,0.386 (inactive)
11,Cc1nc2ccc(S(=O)(=O)NC(C(=O)N3CCCCCC3)C(C)C)cc2s1 (centres undefined),0.688 (inactive)
12,CCOc1cc(NC(=O)c2ccco2)c(OCC)cc1NC(=O)COc1ccccc1,0.0561 (inactive)
13,Cc1cc(C)cc(OCc2nnc(SCC(=O)Nc3ccccc3)o2)c1,0.534 (inactive)
14,Cc1cccc2cc(C#N)c(N3CCCC3)nc12,1.26 (inactive)
15,COc1ccc(Cn2nnc3c(=O)[nH]c(C4CCN(C(=O)c5ccccc5Cl)CC4)nc32)cc1,-0.0421 (inactive)
16,O=C(NCCN1CCOCC1)c1c(F)c(F)c(F)c(F)c1F,0.102 (inactive)
17,Cc1cc2cc(CN(Cc3cccs3)Cc3nnnn3CC3CCCO3)c(=O)[nH]c2cc1C (centres undefined),6.85 (active)
18,CCN(CC)c1ccc2oc(=O)c(C)nc2c1,19.1 (active)
19,C=CCn1c2ccccc2c2nnc(SC(CC)C(=O)Nc3nc(C)c(C(=O)OCC)s3)nc21 (centres undefined),1.41 (inactive)
20,CCOc1cccc(=O)c2c(C)n(CC3CCCO3)c(C)c12 (centres undefined),-0.504 (inactive)
21,Cc1ccc(C(=O)COc2cccc(NC(=O)c3ccco3)c2)cc1,1.03 (active)
22,COc1cc(NS(=O)(=O)c2ccccc2)ccc1-n1nc(C)cc1C,-0.04 (inactive)
23,Cc1ccc(S(=O)(=O)Nc2ccc3ncccc3c2)cc1,3.16 (active)
24,CCOc1ccc2nc(N3CCCN(C(=O)Nc4ccccc4C)CC3)c(C#N)cc2c1,49.3 (active)
25,Cc1ccc(CNC(=O)CN2CCN(Cc3ccc(Cl)cc3)C2=O)cc1,-0.559 (inactive)

row,SMILES,B-score
1,COc1ccc(C(=O)OCC(=O)c2ccc(C)c(S(=O)(=O)N3CCOCC3)c2)cc1OC,11.4 (active)
2,N#CCCN1CCN(S(=O)(=O)c2ccc(S(=O)(=O)N3CCCC3)cc2)CC1,0.0676 (inactive)
3,COc1ccc2[nH]c(=O)c(CN(Cc3nnnn3CCc3ccccc3)CC3CCCO3)cc2c1 (centres undefined),0.197 (inactive)
4,O=C(C1CCC1)N1CCc2cc(S(=O)(=O)NCc3cccnc3)ccc21,-2.04 (inactive)
5,CC(C[N+](C)(C)C)OC(N)=O (centres undefined),67.7 (active)
6,COc1ccc(-c2nn(-c3ccccc3)cc2C(=O)Nc2nc(CC(C)=O)ns2)cc1,0.649 (inactive)
7,COc1cc(C(=O)Nc2oc(-c3ccccc3)c(-c3ccccc3)c2C#N)cc(OC)c1OC,3.33 (active)
8,N/C(=N\c1nc2ccccc2o1)NC(=O)C(Cc1ccccc1)N1C(=O)c2ccccc2C1=O (centres undefined),2.31 (inactive)
9,CC(NC(=O)CSc1nc2c(cc1C#N)CN(C)CC2)c1ccccc1 (centres undefined),6.81 (active)
10,Cc1cccn2c(=O)c3cc(C(=O)NCc4ccccn4)n(C)c3nc12,-0.541 (inactive)
11,CC1CCCC(C)N1CCCNC(=O)c1cc2c(=O)n(C)c3ccccc3c2n1C (centres undefined),0.176 (inactive)
12,Cc1ccccc1CN1CCN(C(=O)c2cccc(F)c2)CC1,-0.152 (inactive)
13,Clc1ccc(CSc2nnc([C@@H]3CCCN3)o2)cc1,-0.196 (inactive)
14,COc1ccc(C)cc1NC(=O)c1[nH]c(C)c(C(C)=O)c1C,1.04 (inactive)
15,COC(=O)c1ccc(CSc2nc3ccccc3c(=O)n2-c2cccc(OC)c2)o1,3.63 (active)
16,O=C(Nc1ccccc1N1CCN(C(=O)c2ccccc2)CC1)c1ccc2c(c1)OCO2,2.96 (active)
17,CCc1nc(N2CCN(c3nc(C)cc(C)n3)CC2)c2oc3ccccc3c2n1,0.00663 (inactive)
18,COc1ccc(N2CCN(CCNC(=O)CCN3C(=O)COc4ccccc43)CC2)cc1,0.72 (inactive)
19,CCOc1cc(S(=O)(=O)NC2CC(C)(C)NC(C)(C)C2)ccc1F,-1.83 (inactive)
20,O=C(CCC(=O)OCC(F)(F)C(F)F)NCc1ccccc1,-1.45 (inactive)
21,CCOc1ccc2cc(C#N)c(SCC(=O)OC)nc2c1,-0.798 (inactive)
22,Cc1ccc(NC2=NC(c3ccccc3)n3c(nc(C)cc3=O)N2)cc1 (centres undefined),-0.0683 (inactive)
23,COc1cccc(OCCOc2cccc(/C=N/n3cnnc3)c2)c1,0.112 (inactive)
24,Cn1c(=O)[nH]c(=O)c2c1nc(NCCCn1ccnc1)n2Cc1cccc(Br)c1,0.757 (inactive)
